From PubChem
KB-3-1 tox – kills parental KB-3-1 adenocarcinoma cells; KB-3-1 viability, CellTiter-Glo ATP luminescence, 72 h; Potency, µM (highest dose often 46.1 µM), most hits filed as cytotoxic; actives 1.4% (n = 400,000); AID 1347075; also: % is scaled to controls: 0 for no effect and ±100 for the full control effect; nearly all actives have a fitted effect of over 60% in size
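Using CellTiter-Glo luminescence, growth of non-resistant KB-3-1 adenocarcinoma cells is assessed 72 h after pin-tool compound addition at 37 °C. Normalized responses across the concentration series yield fitted curves.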
KB-V1 cytotox – KB-V1 MDR subline cytotoxicity; KB-V1 MDR cells viability, CellTiter-Glo, 72 h; Potency, µM (top dose mostly 46.1 µM), most hits filed as cytotoxic; actives 3.4% (n = 400,000); AID 1347076; also: % is scaled to controls: 0 for no effect and ±100 for the full control effect; nearly all actives have a fitted effect of over 60% in size
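Readout: CellTiter-Glo luminescence, 10 min after addition. Cells: KB-V1 MDR subline, 72 h at 37 degrees C with compound. Analysis: corrected, normalized data fitted to concentration-effect curves.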
MCF10A rereplic – induces DNA re-replication in MCF 10a normal breast cells; MCF 10A DNA re-replication, Hoechst nuclear intensity, 48 h; actives 2.9% (n = 350,000); Potency, µM (doses to about 46.1 µM), for the others: at the highest dose activity, positive = re-replication, hits mostly activators; also: % of control where 0% means no effect; nearly all actives have a fitted effect of over 50% in size
SW480 rereplic – inducers of DNA re-replication in SW480 colon cancer cells. Potency, µM (top dose mostly 46.1 µM), for inactives: top-dose re-replication activation, hits mostly activators. AID 624297. actives 1.8% (n = 340,000). SW480 DNA re-replication, Hoechst DNA content imaging, 48 h; also: % of control where 0% means no effect; nearly all actives have a fitted effect of over 55% in size
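First, 250 cells per well were seeded. Next, compound or vehicle (23 nL) was pinned in, plates sat 48 hr at 37 C. Finally Hoechst was added for 40 min before fluorescence scanning.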
PTAP TSG101 blk – blocks PTAP/TSG101 interaction to inhibit HIV-1 budding | Q99816 | Fluorescence polarization, FITC-PTAP peptide / Tsg101 binding | Potency, µM (highest dose often 115 µM), inactives show top-dose activity change, negative = inhibition, hits mostly inhibitors | 340,000 tested, under 10 active | AID 493005; active = well fitted inhibition curve with a large enough effect in the main read-out, with a control signal flat, not every such curve was filed as active; inconclusive = small, poorly fitted or top-dose-only effect, or effect the other way, or a change in a side signal; inactive = no such curve, though single readings can be large or run the other way; also: % of control where 0% means no effect
Target sequence (Q99816 whole entry, looked up): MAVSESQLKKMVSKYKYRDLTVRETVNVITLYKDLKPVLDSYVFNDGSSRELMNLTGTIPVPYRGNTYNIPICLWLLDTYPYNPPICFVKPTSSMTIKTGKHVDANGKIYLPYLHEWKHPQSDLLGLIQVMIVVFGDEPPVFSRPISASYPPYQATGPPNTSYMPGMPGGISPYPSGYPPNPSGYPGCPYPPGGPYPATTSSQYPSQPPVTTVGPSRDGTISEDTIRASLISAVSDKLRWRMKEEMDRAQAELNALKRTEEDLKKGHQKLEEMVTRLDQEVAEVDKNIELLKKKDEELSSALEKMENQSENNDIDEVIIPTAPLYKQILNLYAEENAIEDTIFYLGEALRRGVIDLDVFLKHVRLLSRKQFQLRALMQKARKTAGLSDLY
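Steps: Tsg101 binding domain dispensed (10 uM final), compounds pinned in DMSO, FITC-labeled PTAP-motif peptide added (50 nM final); after 20 min binding at room temperature, polarization measured.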
RGS4 inhibitor – human RGS4 inhibition | P49798 | actives 0.039% (n = 390,000) | Transcreener GDP fluorescence polarization, RGS4-accelerated GTP hydrolysis | AID 504845 | Potency, µM (highest dose often 114 µM), without a hit: at the highest dose activity change, negative = inhibition, usual class: inhibitors; also: % is scaled to controls: 0 for no effect and ±100 for the full control effect; nearly all actives have a fitted effect of over 75% in size
Target sequence (P49798 whole entry, looked up): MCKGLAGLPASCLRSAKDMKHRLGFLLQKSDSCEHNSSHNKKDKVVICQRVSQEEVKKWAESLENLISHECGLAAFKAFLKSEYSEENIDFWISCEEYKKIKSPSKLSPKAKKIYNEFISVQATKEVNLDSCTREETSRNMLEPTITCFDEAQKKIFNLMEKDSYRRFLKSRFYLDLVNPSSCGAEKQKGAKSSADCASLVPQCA
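MLSMR compounds (23 nl, pin-transferred) preincubated 10 min at room temperature with a 500nM (2x) first reagent, then RGS4 at 900nM (2x) plus Transcreener GDP mix added; fluorescence polarization (620/688 nm) read before and after 90 min at 30 °C.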
Active calls of the source: *; i = inactive; ? = inconclusive; . = not tested or not shown; [ ] = dose if it differs, or a comment. Hits are enriched below; roughly 6.6% of the tested compounds scored in any of these assays. Unless noted, calls follow the shape of the dose curve; as a rule, active = well fitted curve in the direction sought with a large enough effect; inconclusive = small, poorly fitted or top-dose-only effect, or another doubt; inactive = no such curve, though single readings can be large; an effect the other way counts as inactive or inconclusive. Potency is read from the fitted curve at half-maximal effect.

SMILES	KB-3-1 tox	KB-V1 cytotox	MCF10A rereplic	SW480 rereplic	PTAP TSG101 blk	RGS4 inhibitor
COc1ccccc1CNC(=O)C1CCN(S(=O)(=O)Cc2ccccc2)CC1	i	i	.	.	.	-12%
CC(Sc1nc2ccccc2c(=O)n1C)C(=O)N(C)C1CCCCC1 (configuration not stated)	?	5.8µM*	?	-5%	5%	0%
Cc1ccc(NC(=O)CSc2nc3ccccc3nc2N2CCCC2)cc1	18µM*	?	13%	19%	0%	-28%
NC(=O)C1(N2CCCCC2)CCN(Cc2ccccc2Cl)CC1	i	?	16µM*	12µM*	-10%	13%
COCCCNC(=O)c1c(N)n(/N=C/c2cccnc2)c2nc3ccccc3nc12	i	i	?	?	0%	-52%
Cc1ccc(C(=O)N(c2ccc(C)cc2)S(=O)(=O)c2ccc(Cl)cc2)cc1	i	?	.	.	.	11%
O=C(NCc1ccccc1F)c1cccc(S(=O)(=O)NCc2ccccc2)c1	.	.	0%	4%	0%	12%
CCOc1cc(CNc2ccc3c(c2)OCCO3)cc(Br)c1OC	1.6µM*	2.1µM*	1.6µM*	7.3µM*	0%	-17%
O=C(C1CC1)N1CCN(c2nc3ccccc3s2)CC1	i	?	-2%	1%	1%	-16%
COc1ccc(C(=O)CC2(O)C(=O)N(Cc3cccc(C(F)(F)F)c3)c3ccccc32)cc1 (configuration not stated)	?	15µM*	.	.	.	11%
COc1cccc(CNC(=O)CSc2ncc(S(=O)(=O)c3ccc(Br)cc3)c(=O)[nH]2)c1	i	?	.	.	.	-6%
CN(C)c1ccc(CN(C(=O)C2COc3ccccc3O2)C2CCS(=O)(=O)C2)cc1 (configuration not stated)	i	18µM*	?	17%	.	-5%
COc1cc(OC)cc(-c2nnc(NC(=O)CCS(=O)(=O)c3ccc(C)cc3)o2)c1	i	i	4.6µM*	?	-4%	-12%
COc1cccc(Nc2sc(C(=O)c3ccc4c(c3)OCO4)c(N)c2S(=O)(=O)c2ccccc2)c1	i	?	.	.	.	-10%
CCN(CC)C(=O)c1cc(-c2ccc(Br)cc2)on1	i	5.2µM*	27%	9%	-5%	7%
Cc1ccc(CN2CCN(C3CCN(S(=O)(=O)N(C)C)CC3)C(=O)C2=O)cc1	i	i	.	.	.	0%
CC(C)C[C@]1(c2ccccc2)ON(c2ccccc2C(F)(F)F)C1=O	i	i	?	?	-4%	26%
CCc1nc2ccc(C(=O)NC3CCN(Cc4ccccc4)CC3)cn2c1N(C)Cc1cccs1	i	i	.	.	.	.
Nc1c(C(=O)NCc2ccccc2)nnn1Cc1cccc(Br)c1	.	.	.	.	.	-3%
O=C(NC1CCN(Cc2nnnn2CCc2ccccc2)CC1)c1ccccc1F	i	16µM*	1%	-6%	2%	-22%
O=c1[nH]c(SCc2nc3c(cnn3-c3ccccc3)c(=O)[nH]2)nc2ccccc12	2.1µM*	?	?	0%	7%	-14%
On1onc2c3cc(-c4ccccc4)nc3ccc21	i	15µM*	8.2µM*	7.3µM*	-1%	-12%
C/C(=N\N(C)C)C1=C(O)c2ccccc2C1=O	i	i	0%	-5%	0%	18%
CC(C)(C)NCCC(O)c1cc(C(F)(F)F)nc2c(C(F)(F)F)cccc12 (configuration not stated)	?	21µM*	18%	?	-5%	16%
C[N+]1(CC(=O)c2c3ccccc3cc3ccccc23)CCOCC1	i	i	.	.	.	.
SMILES	KB-3-1 tox	KB-V1 cytotox	MCF10A rereplic	SW480 rereplic	PTAP TSG101 blk	RGS4 inhibitor
Oc1ccccc1N1CCN(C(=S)NCCc2ccccc2)CC1	?	15µM*	?	8%	-1%	-21%
CN(Cc1ccco1)C(=O)c1ccc2c(c1)N(Cc1ccccc1F)C(=O)c1ccccc1S2	.	.	.	.	.	-33%
CC(=O)c1ccc(NS(=O)(=O)c2ccc(-c3cnc(C4CC4)o3)cc2)cc1	i	?	15%	-2%	-2%	2%
C/C(=N/NC(=O)c1cccs1)c1ccc(NC(=O)COc2ccc(Cl)cc2Cl)cc1	i	i	6.5µM*	9.2µM*	-2%	?
COc1ccc(-c2cn3nc(N4CCCC(C(=O)Nc5ccccc5OC)C4)sc3n2)cc1 (configuration not stated)	i	i	.	.	.	-11%
COc1ccc(Nc2nc(C(C)(C)C)nc3c2nnn3Cc2ccccc2Cl)cc1OC	?	?	?	-1%	1%	26%
CN(C)c1ccc(/C=C/c2cccc[n+]2[O-])cc1	i	i	-36%	?	?	-26%
O=C(NCc1ccco1)c1cccnc1Cl	i	i	-4%	2%	1%	4%
O=C(COc1ccc(-c2ccccc2)cc1)N1CCN(S(=O)(=O)Cc2ccccc2)CC1	3.7µM*	4.6µM*	1%	?	-7%	-7%
COc1ccc(Cn2c(N)c(C#N)c3nc4ccccc4nc32)cc1	i	?	7.3µM*	9.2µM*	5%	?
CCCCC(=O)NC(c1ccc(Cl)cc1)c1ccc2cccnc2c1O (configuration not stated)	i	?	12µM*	1µM*	3%	-49%[56.9 µM]
Cc1nn(CCCC(=O)NCc2ccc(Cl)cc2)c(C)c1[N+](=O)[O-]	i	23µM*	-5%	-205%	-3%	-9%
COc1cccc(CNC(=O)c2sc3nc(C)cc(C)c3c2-n2cccc2)c1OC	i	?	.	.	.	-23%
COc1ccc(N2CCN(C(=O)CSc3nnc4n3C(C)(C)Cc3ccccc3-4)CC2)cc1	?	5.2µM*	6%	-6%	-6%	0%
O=C(Nc1cccc(-c2nc3ccccc3o2)c1)c1cc([N+](=O)[O-])ccc1N1CCOCC1	.	.	.	.	.	-5%
CC(=O)Nc1ccc(C=NNc2ccc([N+](=O)[O-])cc2S(=O)(=O)Nc2ccccc2C(=O)O)cc1	i	i	21µM*	148%	-4%	-14%
Cc1cc(Br)ccc1NC(=O)CNC(=O)Cn1ncc(Cl)c(Cl)c1=O	5.2µM*	?	1.2µM*	?	1%	9%
CC(=O)N[C@@H](CCC(=O)O)C(=O)O	.	.	4%	3%	.	.
CC(C)c1ccc(NC(=S)N(C)CCc2ccccn2)cc1	i	23µM*	-3%	-11%	0%	?
c1ccc(-c2nc(NCc3ccco3)c3oc4ccccc4c3n2)cc1	i	?	16µM*	3%	1%	-41%
